Active and inactive are the calls of the source. How the source made its calls: active means hit-call score of the fitted dose curve at least 0.9, where 1 is the maximum; inactive means score below 0.9.

What is called AC50 is the midpoint of the concentration-response curve, whichever way the signal moves.

Read-out in this assay: adenosine kinase (ADK) gene, ADK (gene 132)
Put plainly: LTEA_HepaRG_ADK: Life Technologies and Expression Analysis (LTEA) Assay for adenosine kinase (ADK) gene using HepaRG (AID 2283471). To be noted: mRNA level, 48 h; actives raise or lower the signal. The protocol: LTEA_HepaRG is a cell based, multiplexed-readout assay that uses HepaRG, a human liver cell line, with measurements taken at 48 hours after chemical dosing on a 96-well plate.LTEA_HepaRG_ADK is one of 102 assay component(s) measured in the LTEA HepaRG cell culture assay. It is a marker of Steatosis.Data from the assay component LTEA_HepaRG_ADK was analyzed into 1 endpoint. This assay endpoint, LTEA_HepaRG_ADK, was analyzed with bidirectional fitting relative to DMSO as the negative control and baseline of activity. Using a type of inducible reporter, measures of mRNA induction for gain or loss-of-signal activity can be used to understand regulation of transcription factor activity. To generalize the intended target to other relatable targets, this assay endpoint is annotated to the kinase intended target family, where the subfamily is steatosis.
A total of 1060 chemcials from the ToxCast library were tested in eight-point concentration-response experiments. Cell culture and cytotoxicity assays were conducted at Thermo Fisher Scientific's Custom Services facility (Madison, WI). A single lot of human HepaRG cells (Thermo Fisher Scientific, Frederick, MD) was used for the cell culture experiments. 96-well format collagen type I coated plates of human HepaRG cells were prepared using established methods. Briefly, cryopreserved HepaRG cells were thawed, plated at a density of approximately 100,000 cells/well in HepaRG Thaw, Plate, and General Purpose media (HPRG770, Thermo Fisher Scientific), and incubated for 48 hours. 0.5% DMSO was selected as vehicle control to balance the requisite need of DMSO in HepaRG cultures to maintain differentiation (for example, baseline metabolism, proportions of hepatocytes vs. cholangiocytes), while enabling further hepatic receptor pathway activation (for example, PXR and CAR) in response to chemical exposure. 48 hours after plating, the culture medium was replaced with HepaRG Serum-Free Incudtion Media. Cells were exposed to each test chemical in duplicate and maintained in CO2 incubators for another 48 hours. Chemical plates were thawed to room temperature and 200x concentrations of treatment groups were prepared. 8-point conentration-reponse curves were made with the highest exposure at 100 uM, followed by half-log dilutions, all in 0.5% DMSO. Each test plate contained variouse controls, induction positive controls (1mM phenobarbital), cytotoxicity positive controls ([…] aflatoxin B1), vehicle controls (0.5% DMSO), and total lysis controls (0.5% DMSO). Cell morphology images were taken using an Essen IncuCyte FLR automated microscope, with six 96-well plates imaged in about 24 minutes. Images were captured and exported and JPEG files. Spent culture media was transfered to black-well plates for the LDH assay, and remaining media was sorted at -80 C for later use. Cells were treated with RLT buffer and frozen until shipped for gene expression analysis. Total RNA was isolated from the cell suspension in 75 uL of Buffer RLT (Qiagen, Germantown, MD 20874) by Quintiles/Expression Analysis (Durham, NC) using a custom isolation procedure. Total RNA from each plate well was transferred to a preamplification plate. Fluidigm's 96.96 Dynamic ArrayTM (Fluidigm, Amsterdam, the Netherlands) technology was used for gene expression analyses by quantitative reverse transcription polymerase chain reaction (qRT-PCR, performed by Quintiles/Expression Analysis, Durham, NC)89. Standard TaqManTM Assays (Applied Biosystems/ThermoFisher Scientific, Foster City, CA) were used to assess the expression of 93 genes selected based on their selectivity and sensitivity to important hepatic receptors known to be modulated by environmental chemicals; importance in human hepatocyte functionality; and hepatotoxicity. […]
`CC(c1ccc(O)cc1)(c1ccc(O)cc1)c1ccc(O)cc1`: the half-maximal activity concentration (AC50) was 75.7 µM (active).

Turning to `CCC(C)(c1ccc(O)cc1)c1ccc(O)cc1`, the outcome was inactive.

Regarding `C[C@]12CCC(=O)C=C1CC[C@@H]1[C@@H]2CC[C@]2(C)C(=O)CC[C@@H]12`, the compound was called inactive.

As for `Cc1ccc(O)c(C)c1`, the result was inactive.

`CCOC(=O)C(O)(c1ccc(Cl)cc1)c1ccc(Cl)cc1`: the result was inactive.

Turning to `Cc1ccccc1CO[C@@H]1C[C@@]2(C(C)C)CC[C@]1(C)O2`, the compound was classed as inactive.

As for `NS(=O)(=O)C(F)(F)C(F)(F)C(F)(F)C(F)(F)C(F)(F)C(F)(F)C(F)(F)C(F)(F)F`, the half-maximal activity concentration (AC50) was 4.81 µM (active).

In the case of `ClC1=C(Cl)[C@]2(Cl)[C@@H]3[C@@H](Cl)[C@H]4O[C@H]4[C@@H]3C1(Cl)C2(Cl)Cl`, the compound was called inactive.

With `COS(=O)(=O)OC`, the outcome was inactive.

With `CCCCCCCCCc1ccc(O)cc1`, the compound was classed as inactive.

As to `Cc1ccccc1[N+](=O)[O-]`, the outcome was inactive.

Consider `CC(C)C(=O)OCC(C)(C)C(OC(=O)C(C)C)C(C)C` (stereo not given), for which the result was inactive.

On to `O=C(NC(=O)c1c(F)cccc1F)Nc1cc(Cl)c(OC(F)(F)C(F)F)c(Cl)c1`, for which the call was inactive.

For the compound `C[C@]12CCC(=O)C=C1CC[C@@H]1[C@@H]2CC[C@@]2(C)[C@H]1CC[C@]2(C)O`, the compound was classed as inactive.

`CO/C=C(/C(=O)OC)c1ccccc1COc1cccc(C(F)(F)F)n1`: the compound was called inactive.

Consider `Nc1ccc(-c2ccc(N)cc2)cc1`, for which the result was inactive.

In the case of `CN(C)c1nc(=O)n(C2CCCCC2)c(=O)n1C`, the result was inactive.

Take `CCOCCOC(C)=O`: the outcome was inactive.

For `O=C(O)C(F)(F)C(F)(F)C(F)(F)C(F)(F)C(F)(F)C(F)(F)C(F)(F)C(F)(F)F`, the compound was called inactive.

In the case of `CC1=C2C[C@H]3[C@@H](CC=C4C[C@@H](O)CC[C@@]43C)[C@@H]2CC[C@]12O[C@@H]1C[C@H](C)CN[C@H]1[C@H]2C`, the outcome was inactive.

Regarding `C=CC(N)=O`, the outcome was inactive.

Take `O=C(NC(=O)c1cc(F)c(F)cc1Cl)Nc1cc(F)ccc1N1CCC(C(=O)O)CC1`: the outcome was inactive.

Consider `O=NN(c1ccccc1)c1ccccc1`, for which the concentration at half-maximal activity (AC50) was 11.8 µM (active).

On to `ClC1=C(Cl)[C@]2(Cl)[C@@H]3[C@@H]4C[C@@H]([C@H]5O[C@@H]45)[C@@H]3[C@@]1(Cl)C2(Cl)Cl`, for which the AC50 was 0.0386 µM (active).

In the case of `O=S(=O)(O)C(F)(F)C(F)(F)C(F)(F)C(F)(F)C(F)(F)C(F)(F)F`, the result was inactive.

For `Clc1ccc(C(c2ccccc2Cl)C(Cl)(Cl)Cl)cc1` (stereo not given), the compound was classed as inactive.

For the compound `ClC1=C(Cl)[C@]2(Cl)[C@@H]3[C@H]4C[C@H]([C@@H]5O[C@H]45)[C@@H]3[C@@]1(Cl)C2(Cl)Cl`, the compound was classed as inactive.

As for `CCNc1nc(NC(C)C)nc(SC)n1`, the outcome was inactive.

For `O=S(=O)(O)C(F)(F)C(F)(F)C(F)(F)C(F)(F)F`, the compound was classed as inactive.

As for `Oc1ccc(C(c2ccc(O)cc2)(C(F)(F)F)C(F)(F)F)cc1`, the concentration at half-maximal activity (AC50) is 81.6 µM (active).

Take `O=C(O)C(F)(F)C(F)(F)C(F)(F)C(F)(F)C(F)(F)F`: the half-maximal activity concentration (AC50) is 3 µM (active).

On to `Cc1cccc([N+](=O)[O-])c1`, for which the compound was called inactive.

As to `CCOP(=S)(OCC)SCSC(C)(C)C`, the call was inactive.

For the compound `C=CC(=O)NCNC(=O)C=C`, the result was inactive.

On to `CCC(C)(CC)c1cc(NC(=O)c2c(OC)cccc2OC)on1`, for which the result was inactive.

Consider `CCCCCCOC(=O)c1ccccc1C(=O)OCCCCCC`, for which the compound was called inactive.

Regarding `COc1ccc(O)c(C(C)(C)C)c1`, the compound was classed as inactive.

As for `CCCCCCCCCC[N+](C)(C)CCCCCCCCCC`, the half-maximal activity concentration (AC50) was 79.1 µM (active).

For `O=C(N[C@H]1CN2CCC1CC2)c1cc2ccoc2cn1`, the call was inactive.

For the compound `Nn1cnnc1`, the outcome was inactive.

Values taken from PubChem BioAssay (EPA / NIEHS).
